Compounds with a hit are over-represented: about 3.7% of the library has one in this group of screens.
BJeLR lethal: kills HRASV12-expressing BJeLR cells | inhibition, % (concentration not given with the values) | 0.17% of 300,000 active | BJeLR (HRASV12) viability, CellTiter-Glo ATP luminescence, 48 h | AID 1554; in the data active means inhibition above about 50%; inconclusive means no clear call, values can overlap the other calls
Anthrax LF inh2: inhibitors of Bacillus anthracis lethal factor protease; multiplex microsphere protease cleavage assay, LF; AID 588501; 0.12% of 360,000 active; inhibition, % at 10 µM; further: plate controls were buffer without enzyme for full effect and enzyme alone for no effect
BH1578 lux ind: inducers of Vibrio cholerae quorum light production without autoinducers; V. cholerae BH1578 lux reporter, luminescence, 6 h; activation, % at 18.7 µM; 0.16% of 350,000 active; AID 588436; in the data active means activation mostly above about 9.7%, no sharp cut-off; inconclusive means no clear call, values can overlap the other calls; inactive means mostly below about 3.7%
BoNT F protease: BoNT F light chain protease inhibition; inhibition, % at 10 µM; 0.22% of 360,000 active; Multiplex microsphere protease cleavage assay, flow cytometry; AID 588497; in the data active means inhibition above about 35%, passing the limit was not always enough; inconclusive means no clear call, values can overlap the other calls; further: plate controls were buffer without enzyme for full effect and enzyme alone for no effect
Autofluor counter: compound fluorescence in toxin protease inhibitor counterscreen | compound autofluorescence counterscreen, microsphere flow cytometry; hits give high values | fluorescence intensity (test concentration not listed) | 3.1% of 360,000 active; in the data active means fluorescence intensity above about 16000; inconclusive means no clear call, values can overlap the other calls
BoNT-A LC inh2: inhibitors of Botulinum neurotoxin A light chain protease. multiplex microsphere protease substrate cleavage, flow cytometry. 0.17% of 360,000 active. inhibition, % at 10 µM; further: plate controls were buffer without enzyme for full effect and enzyme alone for no effect
An asterisk follows results filed as active; i = inactive; ? = inconclusive; · = not tested or not shown. Unless noted, no stated cut-off is given here; in the data, active means inhibition above about 30%; inconclusive means no clear call, values can overlap the other calls; inactive means below that.

SMILES	BJeLR lethal	Anthrax LF inh2	BH1578 lux ind	BoNT F protease	Autofluor counter	BoNT-A LC inh2
O=C(CSc1nc2ccccc2c(=O)n1NC(=O)c1ccccc1)c1ccccc1	2	-5	4	1	22548*	0
CCOC(=O)C1=C(C)OC(N)=C(C#N)C1c1ccsc1 (stereo not given)	7	-9	i	16	17866*	18
Cc1cc(=O)oc(C)c1C(=O)NCCN1CCOCC1	-11	-4	-3	1	22773*	?
Cn1c(=O)c2c(nc(SCC(=O)NC34CC5CC(CC(C5)C3)C4)n2C)n(C)c1=O	2	0	-2	-3	23851*	-1
Cc1ccc(N(CC(=O)N2CCn3c2nc2ccccc23)S(=O)(=O)c2c(C)n[nH]c2C)cc1	-6	-7	-3	0	17135*	-3
CN(C)C(=O)COn1c(SCC(=O)N(C)C)nc2ccccc2c1=O	8	-4	-1	-1	20262*	0
CCN(CC)S(=O)(=O)c1cc(C(=O)Oc2ccccc2OC)ccc1OC	3	3	-3	4	22741*	1
COc1ccc(C(NC(=O)C2CCN(C/C=C/c3ccc(OC(C)=O)c(OC)c3)CC2)c2ccccn2)cc1 (stereo not given)	·	2	-1	-8	4050	0
COc1ccc(-c2nc(NCCN(C)C)nc3ccsc23)c(C)c1	·	-5	-1	-15	3924	0
Cc1cc(C)cc(NC(=O)CN2CCN(c3ncccn3)CC2)c1	-3	0	0	5	22652*	2
COCCCNC(=O)C[C@H]1C[C@H](C(=O)N2CCOCC2)[C@@]2(C)c3[nH]c4cc(CCC(=O)N(C)C)ccc4c3CCN2C1=O	·	-4	-1	2	3431	0
CCc1c(C(=O)Nc2ccncc2)csc1C	-2	-7	0	-2	23043*	-1
COC(=O)c1ccccc1N=Nc1c(C)noc1C	4	34*	0	?	3984	3
CCOC(=O)Cc1c(C)nc2c(-c3ccccc3)c(C)nn2c1C	6	-3	-6	4	4932	0
CCn1c(SCC(=O)N2CCCC2)nnc1-c1ccc(S(=O)(=O)N2CCCCCC2)cc1	1	2	i	2	19519*	?
FC(F)(F)c1cc(-c2ccco2)nc(N2CCN(c3ccccc3)CC2)n1	-1	-4	-2	-7	25233*	-6
O=C(NC1(C(F)(F)F)NC(=O)N(c2ccccc2F)C1=O)c1ccncc1 (stereo not given)	3	0	-4	-6	2295	0
CCCCn1c(O)c(C=NCc2ccc3c(c2)OCO3)c(=O)[nH]c1=O	2	-1	0	-3	4510	-1
C=CCn1c(SCC(=O)C(C)(C)C)nnc1-c1ccccn1	1	-2	i	0	20695*	0
Cn1c(C(=O)NCc2cccnc2)cc2sc(Cl)cc21	10	2	0	3	20564*	1
Cc1c(C(=O)Nc2nnc(C(F)(F)F)s2)oc2ccccc12	2	1	0	-2	23455*	-4
CCCc1cc(C(=O)NNC(=S)NCC)c2ccccc2n1	-3	0	-1	1	1976	0
CCCCn1nnnc1NCc1cc(OC)c(OC)cc1OC	1	0	0	0	16650*	0
C=CCn1c(Cc2ccc(OCC)cc2)nnc1SCC(N)=O	8	-2	1	3	9473	0
Cc1ccc(NC(=O)c2c(C(F)(F)F)nn(C)c2SCc2ccc(Cl)cc2)cc1C	-3	-1	1	-11	18135*	-4
SMILES	BJeLR lethal	Anthrax LF inh2	BH1578 lux ind	BoNT F protease	Autofluor counter	BoNT-A LC inh2
COc1cc(C(c2c(C)[nH][nH]c2=O)c2c(C)[nH][nH]c2=O)ccc1OS(=O)(=O)c1ccccc1	-15	-4	i	-5	16308*	-1
Cc1ccc(-c2cc(=O)[nH][nH]2)c(C)c1	-7	-1	i	1	22424*	1
CC1CCC(NC(=O)Cn2c(=O)[nH]c3ccsc3c2=O)CC1 (stereo not given)	-3	?	0	?	?	?
COCCN(C(=O)COC(=O)C12CC3CC(CC(O)(C3)C1)C2)c1c(N)n(Cc2ccccc2)c(=O)[nH]c1=O	·	4	0	1	2923	0
CCCCOc1ccc(C(=O)NCCC(=O)NCCCC(=O)OCC)cc1	1	-30	-1	?	3950	?
Cc1ccc(-n2c(SCc3ccc([N+](=O)[O-])cc3)nc3ccccc3c2=O)cc1	-3	-6	0	2	20811*	4
Cc1sc2ncn(CC(=O)N3CCCCC3)c(=O)c2c1C	-1	-1	1	-1	2259	0
CCOC(=O)c1ccc(N2CN=C3SCC(=O)N3C2)cc1	1	0	-1	-3	23262*	?
CCOC(=O)CSc1nc2c(sc(=S)n2Cc2ccco2)c(=O)n1-c1ccc(F)cc1	-3	-5	i	-5	16594*	?
COc1cc(C(=O)N2CC(C)OC(C)C2)c([N+](=O)[O-])cc1OC (stereo not given)	6	4	-2	1	18981*	2
Cn1c(=O)c(NCCO)c2c3c(cccc31)C(=O)c1ccccc1-2	-11	1	0	10	4675	6
COc1ccccc1NC(=O)CN1CCN(c2ccccn2)CC1	-6	-2	0	-1	20530*	-1
CC(C)(C)NC(=O)CN(Cc1cccs1)C(=O)CCN1CCc2ccccc21	-2	2	0	-2	2836	0
COCCn1c(SCC(=O)Nc2cc(C)cc(C)c2)nc2ccccc2c1=O	2	-5	i	21	2952	1
CC(C)=NOc1cc(NC(=O)CCl)cc([N+](=O)[O-])c1	1	2	0	3	2307	0
Cc1ccc(NC(=O)N2CCC(c3nc4c(nnn4Cc4cccc(Cl)c4)c(=O)[nH]3)CC2)cc1	-1	-2	-6	-10	9870	0
CC(C)CNC(=S)NC1CCCC1	-9	-2	i	-4	20457*	?
CN(C)c1ccc(-c2noc(C3CCN(S(=O)(=O)c4ccc(C(=O)O)cc4)CC3)n2)cc1	-2	-4	-1	4	22586*	?
Cc1ccc(S(=O)(=O)N(C)C[C@@H]2Oc3ncc(C#CCC(C)C)cc3C(=O)N([C@H](C)CO)C[C@H]2C)cc1	·	3	-1	-3	3907	-1
O=C(NCc1ccccn1)Nc1cccc([N+](=O)[O-])c1	-5	2	0	7	5244	0
CCOC(=O)c1[nH]c2ccc(C)cc2c1N	-2	1	i	-3	22785*	0
C[C@@H]1CCCCO[C@@H](CN(C)S(=O)(=O)c2cn(C)cn2)[C@@H](C)CN([C@H](C)CO)C(=O)c2cc(NC(=O)Nc3ccc(C(F)(F)F)cc3)ccc2O1	·	-1	0	-7	3305	0
COc1ccc(N(C)S(=O)(=O)c2ccc3c(c2)CCC(=O)N3)cc1	-2	-3	0	-2	20669*	0
CCOC(=O)CCCCCC(=O)Nc1ccc2c(c1)C(=O)N([C@H](C)CO)C[C@H](C)[C@H](CN(C)C(=O)C1CCCCC1)OCCCC[C@@H](C)O2	·	1	0	-1	3586	0
